# According to PubChem BioAssay (NCATS):
# Inconclusive results are not listed. A call without a number means that no potency is given here. Calls of active or inactive are those of the source. Unless noted, calls come from the whole dose curve; as a rule, active = well fitted curve in the direction sought with a large enough effect; inconclusive = small, poorly fitted or top-dose-only effect, or another doubt; inactive = no such curve, though single readings can be large; an effect the other way counts as inactive or inconclusive.
# What was measured:
# [1] = target: Glucocorticoid receptor (Homo sapiens) (UniProt P04150); test: GR-GFP Redistribution (AID 450;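 active = compounds whose dose series gives a full or clear partial fitted curve of increased nuclear translocation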; note: potency is the fitted concentration of half-maximal effect); details: U2OS GR-GFP nuclear translocation, laser cytometry, 2 h
# Sequence of Glucocorticoid receptor (Homo sapiens) (P04150 whole entry, looked up, the tested form may be a part): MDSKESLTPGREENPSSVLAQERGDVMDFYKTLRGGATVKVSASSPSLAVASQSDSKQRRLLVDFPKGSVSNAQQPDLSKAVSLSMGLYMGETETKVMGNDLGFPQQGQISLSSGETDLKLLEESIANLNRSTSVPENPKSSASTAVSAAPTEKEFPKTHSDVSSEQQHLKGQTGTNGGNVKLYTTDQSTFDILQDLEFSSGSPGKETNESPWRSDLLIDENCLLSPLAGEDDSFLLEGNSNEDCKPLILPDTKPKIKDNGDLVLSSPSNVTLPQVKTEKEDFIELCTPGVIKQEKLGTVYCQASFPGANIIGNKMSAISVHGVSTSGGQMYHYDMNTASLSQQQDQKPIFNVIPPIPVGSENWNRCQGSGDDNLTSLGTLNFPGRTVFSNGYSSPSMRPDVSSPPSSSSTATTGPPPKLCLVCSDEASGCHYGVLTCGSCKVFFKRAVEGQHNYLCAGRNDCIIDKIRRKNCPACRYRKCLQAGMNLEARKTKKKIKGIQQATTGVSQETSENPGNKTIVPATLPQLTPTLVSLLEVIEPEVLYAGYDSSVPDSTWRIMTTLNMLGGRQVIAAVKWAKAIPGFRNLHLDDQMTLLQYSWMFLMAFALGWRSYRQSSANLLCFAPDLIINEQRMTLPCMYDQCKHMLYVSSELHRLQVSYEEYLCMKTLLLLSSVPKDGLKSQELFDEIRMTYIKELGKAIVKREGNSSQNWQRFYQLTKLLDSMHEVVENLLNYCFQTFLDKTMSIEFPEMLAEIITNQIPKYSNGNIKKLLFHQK
# [2] = target: Glucocorticoid receptor (Homo sapiens) (UniProt P04150); test: GR-EFC Redistribution (AID 451; calls by dose curve; note: potency is the fitted concentration of half-maximal effect); details: CHO-K1 GR-EFC translocation, beta-gal luminescence, 2 h
# Procedure, shortened: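 CHO-K1 cells expressing nuclear EA and GR-ED fragments of b-gal; compounds titrated up to 46 uM final, 2 h at 37 C. GR nuclear translocation read as complemented b-gal luminescence after 1 h RT detection.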
# [3] = target: Mitogen-activated protein kinase 10 (Mus musculus) (UniProt Q61831); test: JNK3 AlphaScreen Assay (AID 530; active = well fitted curve in either direction with a large enough effect, not every such curve was filed as active;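 note: kinase came from lysate of stimulated human HepG2 cells; signal reports phosphorylation of biotinylated GST-cJun 1-79 at Ser73 with 10 µM ATP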)
# Procedure, shortened: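 Pre-activated (IL-1β/TNFα) JNK3 in HepG2 lysates phosphorylates biotin-GST-cJun(1-79), 10 uM ATP; anti-phospho-cJun(Ser73) AlphaScreen read at room temperature, pH 7.6 Tris buffer. Compounds pre-incubated 15 min as titrations.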
# [4] = target: DNA dC->dU-editing enzyme APOBEC-3G (Homo sapiens) (UniProt Q9HC16); test: qHTS for inhibitors of Vif-A3G interactions: Validation (AID 588379)
# Sequence of DNA dC->dU-editing enzyme APOBEC-3G (Homo sapiens) (Q9HC16 whole entry, looked up): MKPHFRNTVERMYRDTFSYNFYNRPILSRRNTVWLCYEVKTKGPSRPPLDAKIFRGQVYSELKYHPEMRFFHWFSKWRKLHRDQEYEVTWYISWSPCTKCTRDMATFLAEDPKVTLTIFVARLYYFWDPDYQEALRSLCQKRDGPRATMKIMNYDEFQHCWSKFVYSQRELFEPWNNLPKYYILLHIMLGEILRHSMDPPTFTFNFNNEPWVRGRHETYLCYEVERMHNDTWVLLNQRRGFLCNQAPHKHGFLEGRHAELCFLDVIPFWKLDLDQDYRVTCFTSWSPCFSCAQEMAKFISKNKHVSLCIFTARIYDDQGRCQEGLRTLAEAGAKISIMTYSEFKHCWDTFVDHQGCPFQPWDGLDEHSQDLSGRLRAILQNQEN
# Procedure, shortened: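 HeLa cells stably expressing Vif and A3G-eYFP, 700 cells/well, incubated overnight at 37 deg C, then exposed to compound overnight at 37 deg C. Inhibition of Vif-mediated degradation read as increased yellow fluorescence (Ex 488/Em 500-530) by laser-scanning cytometry.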
# [5] = system: Zika virus NS2B-NS3 protease; test: Primary screen GU AMC qHTS for Zika virus inhibitors (AID 1347154); note: nearly all actives have a fitted effect of over 70% in size
# Procedure, shortened: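 Unlinked Zika NS2B hydrophilic domain–NS3 protease complex at 25 nM in 10 mM Tris-HCl pH 8.0, 0.01% Tween 20, with an AMC peptide substrate. Fluorescence change (340/450 nm) over 15 min at room temperature, normalized to controls, fitted to 4-parameter Hill.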
# [6] = target: Rap guanine nucleotide exchange factor 3 (Homo sapiens) (UniProt O95398); test: Confirmatory qHTS for agonist of cAMP-regulated guanine nucleotide exchange factor 3 (EPAC1) (AID 1645881);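 note: EPAC1 catalysed release of BODIPY-GDP from Rap1B seen as fluorescence loss; nearly all actives have a fitted effect of over 75% in size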
# [7] = target: Rap guanine nucleotide exchange factor 4 (Homo sapiens) (UniProt Q8WZA2); test: Confirmatory qHTS for agonist of cAMP-regulated guanine nucleotide exchange factor 4 (EPAC2) (AID 1645884);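 note: nucleotide exchange releases bodipy-GDP from Rap1 and this lowers its fluorescence; nearly all actives have a fitted effect of over 65% in size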
# Sequence of Rap guanine nucleotide exchange factor 4 (Homo sapiens) (Q8WZA2 whole entry, looked up): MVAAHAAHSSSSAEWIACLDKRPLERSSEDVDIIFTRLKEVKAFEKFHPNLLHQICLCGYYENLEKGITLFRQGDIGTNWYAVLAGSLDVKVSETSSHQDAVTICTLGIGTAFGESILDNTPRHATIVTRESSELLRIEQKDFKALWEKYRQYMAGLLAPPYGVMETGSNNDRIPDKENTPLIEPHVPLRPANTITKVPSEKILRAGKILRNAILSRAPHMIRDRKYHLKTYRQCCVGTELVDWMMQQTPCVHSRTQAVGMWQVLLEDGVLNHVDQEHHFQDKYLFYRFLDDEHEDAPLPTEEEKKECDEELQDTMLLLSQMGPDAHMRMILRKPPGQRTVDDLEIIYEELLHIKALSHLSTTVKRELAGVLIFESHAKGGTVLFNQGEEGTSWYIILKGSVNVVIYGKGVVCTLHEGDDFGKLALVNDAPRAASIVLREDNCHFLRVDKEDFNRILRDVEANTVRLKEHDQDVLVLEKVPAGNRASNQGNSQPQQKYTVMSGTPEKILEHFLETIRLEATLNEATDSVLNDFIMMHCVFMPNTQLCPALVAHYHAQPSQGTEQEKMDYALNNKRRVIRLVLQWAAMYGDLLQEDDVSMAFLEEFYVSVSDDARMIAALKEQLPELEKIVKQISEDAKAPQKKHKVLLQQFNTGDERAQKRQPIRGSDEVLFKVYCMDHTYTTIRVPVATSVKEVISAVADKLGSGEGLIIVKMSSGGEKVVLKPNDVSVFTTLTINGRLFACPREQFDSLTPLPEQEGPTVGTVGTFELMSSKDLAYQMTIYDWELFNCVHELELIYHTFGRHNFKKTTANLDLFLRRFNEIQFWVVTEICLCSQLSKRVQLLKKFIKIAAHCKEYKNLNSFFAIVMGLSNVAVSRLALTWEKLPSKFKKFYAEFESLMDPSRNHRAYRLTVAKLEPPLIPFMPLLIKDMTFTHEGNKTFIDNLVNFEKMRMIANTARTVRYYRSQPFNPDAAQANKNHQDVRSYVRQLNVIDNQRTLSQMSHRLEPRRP
# [8] = target: Rap guanine nucleotide exchange factor 4 (Homo sapiens) (UniProt Q8WZA2); test: Confirmatory qHTS for antagonist of cAMP-regulated guanine nucleotide exchange factor 4 (EPAC2) (AID 1645885); note: potency is the fitted concentration of half-maximal effect; nearly all actives have a fitted effect of over 25% in size
# [9] = qHTS Assay for Lipid Storage Modulators (AID 1519; calls by dose curve); details: Drosophila S3 cells, BODIPY lipid droplet/cell ratio, laser cytometry, cells loaded with oleic acid
# Procedure, shortened: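 Cells seeded at 5,000 per well were treated with compounds over a concentration series and loaded with oleic acid (400 uM, as added). Lipid droplet fluorescence (488 nm excitation, 500-530 nm channel) was read by laser-scanning cytometry and normalized to 20 uM Triacsin C.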
# [10] = target: Ubiquitin carboxyl-terminal hydrolase 1 (Homo sapiens) (UniProt O94782); test: Inhibitors of USP1/UAF1: Pilot qHTS (AID 504865);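 note: rhodamine fluorescence freed from ubiquitin-rhodamine substrate followed over time; top concentration of the series differs between compounds; nearly all actives have a fitted effect of over 35% in size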
# Sequence of Ubiquitin carboxyl-terminal hydrolase 1 (Homo sapiens) (O94782 whole entry, looked up): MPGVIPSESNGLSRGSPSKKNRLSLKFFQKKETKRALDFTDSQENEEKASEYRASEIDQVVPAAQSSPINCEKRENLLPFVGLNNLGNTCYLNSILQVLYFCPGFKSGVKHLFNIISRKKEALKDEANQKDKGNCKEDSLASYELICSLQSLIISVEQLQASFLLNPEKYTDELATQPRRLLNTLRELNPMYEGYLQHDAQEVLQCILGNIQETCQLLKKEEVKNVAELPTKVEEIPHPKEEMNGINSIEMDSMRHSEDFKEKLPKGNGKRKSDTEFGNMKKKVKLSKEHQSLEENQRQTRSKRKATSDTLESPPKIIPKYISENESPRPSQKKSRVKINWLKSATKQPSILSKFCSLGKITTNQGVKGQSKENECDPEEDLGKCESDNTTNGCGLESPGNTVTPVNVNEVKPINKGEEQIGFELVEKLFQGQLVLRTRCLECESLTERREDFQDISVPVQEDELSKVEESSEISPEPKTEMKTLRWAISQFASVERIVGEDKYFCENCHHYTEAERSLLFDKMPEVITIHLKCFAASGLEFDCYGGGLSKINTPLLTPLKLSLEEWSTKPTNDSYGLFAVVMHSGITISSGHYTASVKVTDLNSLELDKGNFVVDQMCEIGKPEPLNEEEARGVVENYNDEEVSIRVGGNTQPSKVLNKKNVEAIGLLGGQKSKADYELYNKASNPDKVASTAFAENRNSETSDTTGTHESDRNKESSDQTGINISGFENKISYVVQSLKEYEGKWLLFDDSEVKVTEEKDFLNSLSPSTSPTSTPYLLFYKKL
# Procedure, shortened: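 USP1/UAF1 complex at 1 nM preincubated 15 min at room temperature with compound, then Ub-Rho substrate added at 150 nM final. Fluorescence (480/540 nm) read kinetically in 50 mM HEPES pH 7.8, 0.5 mM EDTA, 1 mM TCEP, 0.1 mg/ml BSA, 0.01% Tween-20.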
# [11] = NCATS anti-infectives library activity on HEK293 viability as a counter-qHTS vs the C. elegans viability qHTS (AID 1745854);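 note: HEK293 cells exposed to compounds for 24 hr before the viability read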
# Procedure, shortened: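 HEK293 cells (1,500/well) exposed 24 hr at 37C to 1:5 titrations, up to 41.7 uM final; counter-screen to a C. elegans viability qHTS. Viability by CellTiter-Glo luminescence after 10 min at room temperature; digitonin as control.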
# [12] = qHTS profiling of the MIPE4 collection as inhibitors of Plasmodium falciparum (HB3) proliferation (AID 743347; call rule not given here); details: P. falciparum HB3 in erythrocytes, SYBR Green DNA, 72 h; at 28.5 µM (top of the series)
# Procedure, shortened: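 Erythrocytes infected with P. falciparum (0.3% parasitemia, 2.5% hematocrit) incubated with compounds 72 h at 37 C, 5% CO2. Lysis with saponin/Triton buffer containing SYBR Green I, overnight at room temperature in the dark; DNA fluorescence (485/535 nm) normalised to 0.29 uM artemisinin and DMSO.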
# [13] = target: Glutathione peroxidase 1 (Homo sapiens) (UniProt P07203); test: Primary qHTS Assay for Inhibitors of Recombinant Selenoprotein Glutathione Peroxidase 1 (GPX1) (AID 1845191); note: nearly all actives have a fitted effect of over 65% in size
# Procedure, shortened: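 GR-coupled assay: compounds preincubated 30 min at room temperature with GPX1, then reaction started with CHP; final 10 nM GPX1, 1 mM GSH, 0.5 mM CHP, 0.5 mM NADPH, 100 nM GR, 0.01% BSA, pH 7.5 Tris buffer. NADPH fluorescence (340/450 nm) read at 0 and 15 min.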
# [14] = target: Phospholipid hydroperoxide glutathione peroxidase GPX4 (Homo sapiens) (UniProt P36969); test: Primary qHTS Assay for Inhibitors of Recombinant Selenoprotein Glutathione Peroxidase 4 (GPX4) (AID 1845192); details: outcome: dose series up to 50 µM unless noted; note: nearly all actives have a fitted effect of over 65% in size
# Sequence of Phospholipid hydroperoxide glutathione peroxidase GPX4 (Homo sapiens) (P36969 whole entry, looked up): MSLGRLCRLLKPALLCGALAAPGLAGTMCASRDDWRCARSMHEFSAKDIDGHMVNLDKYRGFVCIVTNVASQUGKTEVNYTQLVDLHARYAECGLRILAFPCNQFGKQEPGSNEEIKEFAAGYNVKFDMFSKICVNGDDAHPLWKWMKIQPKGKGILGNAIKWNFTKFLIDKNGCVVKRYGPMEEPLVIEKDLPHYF
# Procedure, shortened: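 GR-coupled assay: recombinant GPX4 preincubated 30 min with compound at room temperature; final 200 nM GPX4, 1 mM GSH, 0.5 mM cumene hydroperoxide, 0.5 mM NADPH, 100 nM GR, 0.01% BSA, pH 7.5 Tris. NADPH fluorescence (340/450 nm) read at 0 and 15 min.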
# [15] = AP1 Signaling Pathway (AID 357; active = well fitted curve in either direction with a large enough effect, not every such curve was filed as active;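 note: ME-180 reporter cells stimulated with EGF at its EC50 level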); details: ME-180 AP-1-bla reporter, EGF-induced, beta-lactamase ratio, 5 h; at 38 µM (top of the series)
# Procedure, shortened: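 Modulation of EGF-driven AP-1 transcription was assessed with a beta-lactamase reporter in ME-180 cells. Compound and EC50 EGF were co-incubated 5 hours at 37 °C before 2.5-hour CCF4 loading at room temperature and dual-emission reading.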
# [16] = target: Cytochrome P450 1A2 (Homo sapiens) (UniProt P05177); test: p450-cyp1a2 (AID 410; calls by dose curve; note: potency is the fitted concentration of half-maximal effect)
# Sequence of Cytochrome P450 1A2 (Homo sapiens) (P05177 whole entry, looked up): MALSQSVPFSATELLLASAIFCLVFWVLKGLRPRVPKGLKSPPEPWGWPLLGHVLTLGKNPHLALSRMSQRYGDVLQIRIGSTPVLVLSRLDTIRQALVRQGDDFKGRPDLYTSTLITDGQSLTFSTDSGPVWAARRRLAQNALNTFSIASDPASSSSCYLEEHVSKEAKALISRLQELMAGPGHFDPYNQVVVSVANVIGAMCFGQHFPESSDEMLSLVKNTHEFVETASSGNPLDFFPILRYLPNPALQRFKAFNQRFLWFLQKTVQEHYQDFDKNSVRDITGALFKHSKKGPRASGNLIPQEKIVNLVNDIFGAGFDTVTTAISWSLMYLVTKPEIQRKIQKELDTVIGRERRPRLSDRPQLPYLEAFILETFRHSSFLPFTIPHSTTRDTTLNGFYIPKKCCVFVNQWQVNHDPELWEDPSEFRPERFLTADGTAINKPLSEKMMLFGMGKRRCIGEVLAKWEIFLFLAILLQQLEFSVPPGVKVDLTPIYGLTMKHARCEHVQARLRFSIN
# Procedure, shortened: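 20nM CYP1A2 with 100uM Luciferin-ME (at Km) in 100mM KPO4; compound preincubated 10 min, NADPH regeneration added, 60 min at room temperature. Luciferin quantified by luminescence after detection reagent; normalized to 57 uM furafylline.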
# [17] = NFAT Signaling Pathway (AID 444; active = well fitted curve in either direction with a large enough effect, not every such curve was filed as active;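 note: carbachol stimulus at about its EC50 of 1 µM final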); details: Jurkat NFAT-bla M1, carbachol, beta-lactamase ratio, 5 h; at 38 µM (top of the series)
# Procedure, shortened: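 Jurkat cells with NFAT-driven β-lactamase reporter and co-expressed M1 receptor, stimulated with carbachol (final 1 uM, ~EC50), compound titration, 5 h at 37 °C. CCF4 loaded 1 h at RT; 460/530 nm ratio gave %activity and AC50.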
# [18] = Stat Signaling Pathway (AID 446; active = well fitted curve in either direction with a large enough effect, not every such curve was filed as active;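 note: ME-180 cervical cancer cells given 40 pM IL-6 alongside compound; SIE-controlled beta-lactamase reporter measured as 460/530 nm FRET emission ratio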); details: ME-180 (cervical carcinoma) SIE beta-lactamase reporter, IL-6 stimulated, 5 h; at 38 µM (top of the series)
# Procedure, shortened: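 IL-6/STAT signaling read in ME-180 cells via an SIE beta-lactamase reporter. Stimulus was 40 pM IL-6 (its AC50) for 5 hrs, so both activation and inhibition register.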
# [19] = target: Guanine nucleotide-binding protein G(i) subunit alpha-1 (Homo sapiens) (UniProt P63096); test: qHTS Assay for Inhibitors of RGS12 GoLoco Motif Activity (Green Fluorophore) (AID 879);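 note: negative values mean loss of peptide binding seen as reduced polarization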
# Sequence of Guanine nucleotide-binding protein G(i) subunit alpha-1 (Homo sapiens) (P63096 whole entry, looked up): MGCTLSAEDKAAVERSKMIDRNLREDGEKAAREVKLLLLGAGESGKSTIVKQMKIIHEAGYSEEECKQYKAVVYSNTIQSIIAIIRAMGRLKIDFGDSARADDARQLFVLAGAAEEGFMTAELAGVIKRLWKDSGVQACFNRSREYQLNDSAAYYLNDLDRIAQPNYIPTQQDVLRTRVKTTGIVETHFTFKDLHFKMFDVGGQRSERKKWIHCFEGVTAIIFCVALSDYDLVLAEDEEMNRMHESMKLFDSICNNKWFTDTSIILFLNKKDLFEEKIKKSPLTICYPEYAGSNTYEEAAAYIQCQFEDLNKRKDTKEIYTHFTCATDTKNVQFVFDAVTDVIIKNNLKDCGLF
# Procedure, shortened: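 Fluorescence polarization assay: 50 nM Gαi1 with 10 nM FITC-labeled RGS12 GoLoco peptide in 10 mM Tris pH 7.5, 150 mM NaCl, 0.1 mM GDP, 0.05% NP40, 10 min at room temperature with compound.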
# [20] = target: Cytochrome P450 2C9 (Homo sapiens) (UniProt P11712); test: qHTS Assay for Inhibitors and Substrates of Cytochrome P450 2C9 (AID 883); note: nearly all actives have a fitted effect of over 60% in size
# Procedure, shortened: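 10nM CYP2C9 + 100uM Luciferin-H (=KM), 25mM KPO4; cpd 10 min 37C; NADPH regen, 60 min 37C; stop/detect with P450 Glo-Buffer 20 min; luminescence. Norm. to 57uM sulphaphenazole as full inhibition.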
# [21] = target: Cytochrome P450 3A4 (Homo sapiens) (UniProt P08684); test: qHTS Assay for Activators of Cytochrome P450 3A4 (AID 885); note: nearly all actives have a fitted effect of over 65% in size
# Sequence of Cytochrome P450 3A4 (Homo sapiens) (P08684 whole entry, looked up): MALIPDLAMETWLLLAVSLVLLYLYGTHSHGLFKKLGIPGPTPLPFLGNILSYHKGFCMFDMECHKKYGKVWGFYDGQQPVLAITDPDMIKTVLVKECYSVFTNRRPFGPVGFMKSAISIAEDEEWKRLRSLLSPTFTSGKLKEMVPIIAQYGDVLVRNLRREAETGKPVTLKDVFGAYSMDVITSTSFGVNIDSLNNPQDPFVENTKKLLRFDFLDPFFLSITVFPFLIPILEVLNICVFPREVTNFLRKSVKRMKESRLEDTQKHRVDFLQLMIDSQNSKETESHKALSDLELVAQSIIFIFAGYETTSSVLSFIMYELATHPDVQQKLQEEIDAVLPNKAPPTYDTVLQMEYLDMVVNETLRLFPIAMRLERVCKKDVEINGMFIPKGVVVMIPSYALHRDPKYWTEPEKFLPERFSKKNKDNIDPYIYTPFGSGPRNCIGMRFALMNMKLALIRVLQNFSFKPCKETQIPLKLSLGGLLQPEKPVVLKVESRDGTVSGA
# Procedure, shortened: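 Quantitative HTS format: compounds preincubated with 20nM human CYP3A4 and Luciferin-PPXE substrate at KM, reaction started by NADPH regeneration, stopped after 60 min, luciferase luminescence read 20 min later.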
# [22] = target: Cytochrome P450 2D6 (Homo sapiens) (UniProt P10635); test: qHTS Assay for Inhibitors and Substrates of Cytochrome P450 2D6 (AID 891);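 note: luciferin methyl ether substrate demethylated by CYP2D6 with NADPH regeneration; nearly all actives have a fitted effect of over 60% in size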
# Procedure, shortened: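 Human CYP2D6 (5 nM) with 30 uM Luciferin-ME EGE (at Km) in 100 mM KPO4, compound preincubated 10 min, then NADPH regeneration system for 60 min at room temperature. Luciferin read by luminescence; normalized to 1.43 uM quinidine.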
# [23] = target: Cytochrome P450 2C19 (Homo sapiens) (UniProt P33261); test: qHTS Assay for Inhibitors and Substrates of Cytochrome P450 2C19 (AID 899); note: nearly all actives have a fitted effect of over 60% in size
# Procedure, shortened: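 Luminescent read-out of luciferin formed from Luciferin-H EGE (10uM, equal to KM). Enzyme 5nM in 50mM KPO4; compound added, 10 min at 37C, then NADPH regenerating system for 60 min at 37C. Full inhibition defined by 57uM ketoconazole.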
# [24] = Confirmation and Secondary Assay for Modulators of Hemoglobin Beta Chain Splicing at IVS2 654 locus (AID 910);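 note: HeLa cells stably carrying EGFP split by mutant beta-globin IVS2-654 intron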
# Procedure, shortened: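 HeLa cells stably expressing EGFP interrupted by β-globin IVS2-654 intron, seeded overnight in Opti-MEM/2% FCS, then treated 2 days at 37 °C. Restored splicing read as total peak GFP intensity per well by laser scanning cytometry (488 nm excitation, 500–520 nm emission); 500 nM antisense PNA as control.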
# [25] = Confirmation and Secondary Assay for Modulators of Hemoglobin Beta Chain Splicing at IVS2 705 locus (AID 930);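 note: HeLa cells stably expressing the EGFP-705 splicing reporter; GFP fluorescence per well restored by corrected splicing of the IVS2-705 intron in EGFP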
# Procedure, shortened: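 Assay measures total GFP intensity per well in HeLa EGFP-705 cells after 2 days with compound; mis-splicing normally truncates EGFP, so fluorescence indicates corrected splicing.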
# [26] = target: Muscarinic acetylcholine receptor M1 (Rattus norvegicus) (UniProt P08482); test: qHTS Assay for Antagonists of Acetylcholine Muscarinic M1 Receptor: Kinetic Measurement of Intracellular Calcium Response (AID 943); note: nearly all actives have a fitted effect of over 75% in size
# Procedure, shortened: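 CHO cells expressing rat M1 receptor, Fluo-4 loaded, preincubated 10 min with compound, then stimulated with EC80 carbachol (100 nM final). Kinetic calcium fluorescence over 4 min; response taken as peak over basal signal.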
# [27] = target: Pyruvate kinase (Leishmania mexicana) (UniProt Q27686); test: qHTS Validation Assay for Inhibitors of Leishmania Mexicana Pyruvate Kinase (AID 945)
# Procedure, shortened: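 Pyruvate kinase activity of E451W LmPYK (0.2 nM) was followed as ATP output after 1 h at room temperature with 0.5 mM PEP and 0.1 mM ADP, detected by PKLight luminescence.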
# [28] = target: Pyruvate kinase PKM (Homo sapiens) (UniProt P14618); test: qHTS Assay for Activators of Human Muscle Pyruvate Kinase (AID 954; active = well fitted curve in the direction sought with a large enough effect, not every such curve was filed as active)
# Procedure, shortened: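 Enzyme was run at intermediate activity so both inhibitors and activators could be detected. ATP formed from ADP and PEP by 0.1 nM human PKM2 during a 1 h room-temperature incubation was quantified by coupled luciferase luminescence.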
# [29] = target: Alpha-galactosidase A (Homo sapiens) (UniProt P06280); test: Counterscreen for Glucocerebrosidase Inhibitors: qHTS Assay for Human alpha-Galactosidase at pH 4.5 (AID 992)
# Sequence of Alpha-galactosidase A (Homo sapiens) (P06280 whole entry, looked up): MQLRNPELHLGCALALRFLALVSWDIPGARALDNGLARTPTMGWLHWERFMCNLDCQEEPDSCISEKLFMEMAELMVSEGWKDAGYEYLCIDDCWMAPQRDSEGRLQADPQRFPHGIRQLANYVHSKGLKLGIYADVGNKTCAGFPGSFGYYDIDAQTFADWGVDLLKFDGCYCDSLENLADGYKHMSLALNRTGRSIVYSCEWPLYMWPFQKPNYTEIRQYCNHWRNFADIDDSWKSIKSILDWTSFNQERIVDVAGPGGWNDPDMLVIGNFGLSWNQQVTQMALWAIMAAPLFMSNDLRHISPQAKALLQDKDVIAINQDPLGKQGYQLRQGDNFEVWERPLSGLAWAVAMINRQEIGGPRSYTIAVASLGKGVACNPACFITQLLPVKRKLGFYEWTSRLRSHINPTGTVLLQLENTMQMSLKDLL
# Procedure, shortened: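 Read-out is 4-methylumbelliferone fluorescence (365 nm excitation, 440 nm emission) after a pH 10 NaOH/glycine stop. Reactions held 2 nM enzyme and 80 uM substrate at pH 4.5 for 20 min at room temperature.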
# [30] = target: alpha-glucosidase (Oryza sativa, rice) (UniProt Q653V4); test: Counterscreen for Glucocerebrosidase Inhibitors: qHTS Assay for Rice alpha-Glucosidase at pH 5.0 (AID 997)
# Procedure, shortened: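 Rice alpha-glucosidase (4 nM final) with 400 uM 4-methylumbelliferyl-alpha-D-glucopyranoside in citrate buffer pH 5.0, 20 min at room temperature, stopped at pH 10; fluorescence 365/440 nm, compounds 0.7 nM–77 uM, AC50 from Hill fits.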
compound,measurement,setting,value
CCC(C)(C)C(=O)O[C@@H]1C[C@@H](C)C=C2C=C[C@H](C)[C@H](CC[C@@H]3C[C@@H](O)CC(=O)O3)[C@H]21,Potency,[1],> 46 µM (inactive)
same,Potency,[2],> 46 µM (inactive)
same,Potency,[3],inactive
same,Potency,[4],inactive
same,Potency,[5],inactive
same,outcome,[6],inactive
same,outcome,[7],inactive
same,Potency,[8],49.4 µM (active)
CC(=O)O[C@H](CC(=O)O)C[N+](C)(C)C,Potency,[1],> 46 µM (inactive)
same,Potency,[2],> 46 µM (inactive)
same,Potency,[3],inactive
same,"activity change, negative = inhibition",[9]; at 57.5 µM (top of the series),5.24% (inactive)
same,max response,[9]; measured here: cell count channel max response,15%
same,max response,[9]; measured here: lipid channel max response,18.1%
same,Potency,[10],inactive
same,Potency,[4],inactive
same,Potency,[5],inactive
OCCOCCN1CCN(Cc2cccc(Oc3ccccc3)c2)CC1,Potency,[5],inactive
same,outcome,[11],inactive
CN[C@@H]1[C@H](O)[C@H](O[C@@H]2[C@H](O)[C@@H](O[C@H]3O[C@H]([C@@H](C)NC)CC[C@H]3N)[C@@H](N)C[C@H]2N)OC[C@]1(C)O,"growth, % of control",[12],107%
same,Potency,[5],inactive
same,outcome,[13],inactive [at 9.52 µM]
same,outcome,[14],inactive [at 9.73 µM]
N[C@H](Cc1ccc(Cl)cc1)C(=O)O,"activity change, negative = inhibition",[15],25.5% (inactive)
same,Potency,[16],31.6 µM (active)
same,"activity change, negative = inhibition",[17],7.18% (inactive)
same,"activity, negative = inhibition",[18],-4.9% (inactive)
same,Potency,[1],> 46 µM (inactive)
same,Potency,[2],> 46 µM (inactive)
same,Potency,[3],inactive
same,outcome,[19],inactive
same,Potency,[20],inactive
same,Potency,[21],inactive
same,Potency,[22],inactive
same,Potency,[23],inactive
same,outcome,[24],inactive
same,outcome,[25],inactive
same,Potency,[26],inactive
same,Potency,[27],inactive
same,outcome,[28],inactive
same,outcome,[29],inactive
same,outcome,[30],inactive
same,Potency,[4],inactive
same,Potency,[5],inactive
